D3 ag – D3 dopamine receptor (human) agonism; P35462; D3R DiscoveRx beta-arrestin cells, luminescence, 90 min; max activation, %; hit rate 0.58% among 410,000; in the data active = max activation above about 30%; also: 0% is about no effect
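Agonist mode: compounds and dopamine controls were applied to plated cells for 90 min at 37 degrees C after an overnight attachment at 1500 cells/well. Luminescent read-out followed 30 - 60 minutes at room temperature with DiscoveRx detection reagent.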
D1 agonist – agonists of human D1 dopamine receptor. activation, % at 2 µM. HEK293 T-REx D1 cells, calcium flux, agonist mode. hit rate 1% among 360,000. AID 504660. P21728; in the data active = activation above about 30%; also: 0% is about no effect
Target sequence (P21728 whole entry, looked up): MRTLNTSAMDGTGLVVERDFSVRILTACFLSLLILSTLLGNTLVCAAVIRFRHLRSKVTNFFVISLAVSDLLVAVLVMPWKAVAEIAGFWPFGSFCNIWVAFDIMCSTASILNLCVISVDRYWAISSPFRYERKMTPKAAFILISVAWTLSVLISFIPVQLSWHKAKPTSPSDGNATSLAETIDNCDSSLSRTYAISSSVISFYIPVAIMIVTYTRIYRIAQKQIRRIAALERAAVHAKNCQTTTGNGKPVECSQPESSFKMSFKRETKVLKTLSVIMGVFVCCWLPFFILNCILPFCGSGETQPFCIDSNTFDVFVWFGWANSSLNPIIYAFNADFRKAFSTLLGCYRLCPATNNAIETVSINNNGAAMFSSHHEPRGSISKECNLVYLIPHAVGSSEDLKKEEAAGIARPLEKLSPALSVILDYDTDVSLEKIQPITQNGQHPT
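Agonism was scored from calcium flux recorded over 180 s (1 read/s) after pintool compound addition, following a 10-cycle baseline. Cells were inducible force-coupled HEK293 TREx D1, plated overnight at 30 C and loaded with no-wash calcium dye.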
D1 PAM – enhances dopamine response at the human D1 receptor; P21728; HEK293 TREx D1 cells, calcium flux, dopamine EC20 potentiation; potentiation, % at 10 µM; hit rate 0.036% among 360,000; in the data active = potentiation above about 30%; also: 0% is about no effect
DRD3 antagonist – antagonists of human D3 dopamine receptor | max response, negative = inhibition, % | hit rate 2.5% among 360,000 | D3R cells, DiscoveRx beta-arrestin luminescence, antagonist mode; stronger effect = lower value | P35462 | AID 652054; in the data active = max response below about -50%; inconclusive = no clear call, values can overlap the other calls; also: % is scaled to controls: 0 for no effect and ±100 for the full control effect
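Cells expressing the human receptor were seeded at 1500 cells/well, incubated overnight at 37 degrees C in 5% CO2, then exposed to library compounds with dopamine controls for 90 minutes at 37 degrees C before luminescent detection.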
BCR signal inh – blocks chronic active B-cell receptor signaling. ABC-DLBCL IkBa-CBG/CBR reporter, luminescence ratio, 4 h. Potency, µM (top dose mostly 46.1 µM), for inactives: top-dose activity change, negative = inhibition, hits mostly inhibitors. hit rate 0.05% among 340,000. AID 493014; active = well fitted inhibition curve with a large enough effect in the signal ratio, with a control signal flat, not every such curve was filed as active; inconclusive = small, poorly fitted or top-dose-only effect, or effect the other way, or a change in a side signal; the % refers to the signal ratio;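 also: potency is read from the fitted curve at half-maximal effect; plate controls were basal doxycycline-induced cells for no effect and cells given 10 µM MG132 for full effect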
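TMD8 human ABC-DLBCL cells with doxycycline-inducible IκBα–green luciferase fusion and unfused red luciferase, in 0.5% FBS medium; compounds up to 46 uM, 4 h at 37C. Green/red luminescence ratio, filter-overlap corrected, fitted to concentration-response curves.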
D1 antagonist – blocks dopamine activation of the human D1 receptor | P21728 | HEK293 TREx D1 cells, calcium flux, dopamine EC80; stronger effect = lower value | activity change, negative = inhibition, % at 10 µM | hit rate 3.2% among 360,000 | AID 504652; in the data active = activity change below about -30%; also: % is scaled to controls: 0 for no effect and ±100 for the full control effect
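Using tetracycline-induced force-coupled D1 Hek293 cells and a calcium dye, signals were followed for 180 s after compound, then for 180 s after EC80 dopamine, to detect inhibitors.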
Active calls of the source: *; ? = inconclusive; · = not tested or not shown. Shown are actives, neighbours in structure and some others; about 6% of the full set was active somewhere.

SMILES	D3 ag	D1 agonist	D1 PAM	DRD3 antagonist	BCR signal inh	D1 antagonist
NC(=O)C1CCN(C2=C(Cl)C(=O)c3ccccc3C2=O)CC1	-11	4	-2	-75*	?	1
OCCN1CCN(c2cc(-c3ccccc3)c3ccccc3n2)CC1	-11	4	0	-81*	-5%	-4
CCN1C[C@@H]2[C@@H]3C(=O)N(C)C(=O)[C@@H]3[C@](Cc3ccccc3)(C(=O)OC)N2C1=NCc1ccccc1	14	·	·	28	·	·
Cc1ccc(-c2noc(CSc3nnc(Cc4ccccc4)n3-c3cccc(C)c3)n2)cc1	0	24	0	-9	15%	-6
Cc1cc(N2CCN(c3ccccc3)CC2)nc(-c2ccccc2O)n1	0	2	-4	20	-12%	15
COc1cc(Cl)c(S(=O)(=O)NCCN2CCOCC2)cc1Cl	4	2	1	-25	0%	0
O=C(N/N=C/c1ccc(O)cc1O)C1CC1	-1	·	·	-92*	·	·
O=C(COc1ccc(Oc2ccccc2)cc1)NC1CCS(=O)(=O)C1 (stereo unspecified)	9	·	·	3	-2%	·
Cc1cccc2c1-c1sc(C(=O)Nc3cccc([N+](=O)[O-])c3C)cc1CO2	-29	31*	-14	-17	?	-6
CCCCn1c(N)c(NCC(C)C)c(=O)[nH]c1=O	-3	2	1	2	9%	-46*
COc1ccc(Cl)cc1NC(=O)COC(=O)Cc1cc(OC)c(OC)c(OC)c1	10	·	·	5	?	·
CCN(Cc1ccccc1)S(=O)(=O)c1ccc(F)c(C(=O)Nc2cc(C(F)(F)F)ccc2Cl)c1	-10	19	-2	·	5%	-30*
N#C/C(=C(/O)COC(=O)c1ccc2c(c1)OCCO2)c1nc2ccccc2[nH]1	-2	0	-11	-62*	-2%	7
N#Cc1ccc(NC(=O)c2cc(-c3cccc(Cl)c3)on2)cc1	-9	-1	0	·	·	-1
Cc1cccc(C(O)c2ncc(-c3ccc(Cl)cc3)[nH]2)c1C (stereo unspecified)	2	·	·	-10	·	·
CCOC(=O)C1CCCN(C2=NC(=O)/C(=C/c3ccc(OC)cc3)S2)C1 (stereo unspecified)	0	0	2	-11	-18%	0
O=C(O)CCC(=O)N1CCN(c2ncccn2)CC1	0	3	2	0	0%	-32*
COc1cccc(CN2CCCC(C(=O)N3CCCCC3)C2)c1OC (stereo unspecified)	-6	3	0	-61*	-2%	-2
COC(=O)c1ccccc1NC(=O)c1nc(S(=O)(=O)Cc2ccccc2)ncc1Cl	-1	2	-1	-77*	7%	-19
Cc1ccc(-c2nn(-c3ccccc3)cc2CNCc2ccccc2)cc1	-13	23	12	-24	?	11
CCC(=O)N1c2ccc(S(=O)(=O)CCC(=O)N3CCN(c4ccc(F)cc4)CC3)cc2CC1C (stereo unspecified)	3	7	6	·	·	-4
CC(C)N(C(=O)CSc1nc2c([nH]1)c(=O)n(C)c(=O)n2C)c1ccccc1	-17	2	-13	9	9%	-29
CC(C)(C)OC(=O)N1CCCC(C(=O)Nc2cccc(C(=O)N3CCOCC3)c2)C1 (stereo unspecified)	-21	·	·	-10	·	·
Cc1cccc(OCCNc2cc(N3CCN(C)CC3)ccc2[N+](=O)[O-])c1	-50	12	-9	-65*	-7%	-18
Cc1coc2cc3oc(=O)c4c(c3cc12)CCCC4	3	1	0	20	1%	-45*
SMILES	D3 ag	D1 agonist	D1 PAM	DRD3 antagonist	BCR signal inh	D1 antagonist
C[C@H](O)[C@@H]1CN2CCc3c([nH]c4ccccc34)[C@@H]2C[C@@H]1N(C)C(=O)Nc1cc(Cl)cc(Cl)c1	-15	·	·	-50*	·	·
O=C(Oc1c(CN2CCOCC2)cc(Cl)c2cccnc12)c1ccccc1Br	-28	0	-2	-80*	?	-10
CCc1nc2ccc(C(=O)NCc3ccc4c(c3)OCO4)cn2c1N(C)CCC(C)C	6	·	·	1	·	·
Brc1ccc(C2Nc3cccc4cccc(c34)N2)cc1	-12	·	·	-63*	·	·
O=C(C[C@H]1C/C=C\C[C@H](NC(=O)OCC2c3ccccc3-c3ccccc32)C(=O)OC[C@H](Cc2ccccc2)NC1=O)N[C@H](CO)Cc1ccccc1	-19	·	·	-51*	1%	·
CSc1ccc(C(=O)C2CCCN(C(=O)c3cccnc3SC)C2)cc1 (stereo unspecified)	11	10	2	54	?	-32*
CC(C)(C)C1CCC(OCC(O)CN2CCN(Cc3ccccc3)CC2)CC1 (stereo unspecified)	-7	8	6	?	-11%	-2
CC(=O)c1csc(-c2ccccc2)n1	-6	-1	-9	-20	1%	-55*
OC(C#CCN1CCCCC1)(c1ccccc1)c1ccccc1	-22	9	-6	-79*	3%	-22
O=C(Nc1ccc([N+](=O)[O-])cc1)c1cccc([N+](=O)[O-])c1	4	·	·	16	·	·
C=CCc1ccccc1OCC(O)CN1CCN(CCN2C(=O)c3cccc4cccc(c34)C2=O)CC1 (stereo unspecified)	-34	6	-8	-4	?	-69*
NC(=O)c1ccsc1NC(=O)COC(=O)Cc1ccsc1	4	10	-8	9	?	-39*
Cc1cc2c(cc1[N+](=O)[O-])NC(CNC(C)C)CC2 (stereo unspecified)	-7	3	-8	-83*	3%	17
O=C(c1nc2ccccn2c1CNCCCn1ncc2ccccc21)N1CCCC1	-26	2	8	-12	-1%	-5
Cc1cc2nn(-c3ccccc3)nc2cc1NC(=O)COc1ccc(Cl)cc1	1	1	-2	·	·	4
Cc1cccc(NS(=O)(=O)c2ccc3oc(=O)c4ncn(C)c4c3c2)c1C	42*	0	0	·	·	4
COc1cccc(NC(=O)c2nnn(Cc3ccc(OC)c(Br)c3)c2N)c1	2	5	-2	·	·	-73*
CCOC(=O)c1cc2c(=O)n3ccccc3nc2n(CC(C)C)c1=NC(=O)COc1ccc(Cl)cc1	-13	-1	0	·	·	-39*
COc1ccc(CNc2ncc(-c3ccc(F)cc3)n2C)c2ccccc12	-11	12	-11	?	-20%	-36*
OC(CN1CCCCC1)Cn1c2ccccc2c2cc(Br)ccc21 (stereo unspecified)	-8	45*	-5	0	?	-63*
Cc1nc2sc(C(=O)c3ccccc3)c(N)c2c(C)c1C	-9	0	-3	-19	6%	3
COCCCNC(=O)[C@H](Cc1ccccc1)NC(=O)CC[C@H]1O[C@@H](n2ccc(=O)[nH]c2=O)[C@H](O)[C@@H]1O	-9	·	·	-56*	·	·
Cc1cc(SCC(=O)OCC(=O)N2CCN(C(=O)c3ccco3)CC2)c(C)cc1Br	1	44*	-6	5	19%	-18
Cc1cccc(C)c1Nc1c(-c2ccccc2Cl)nc2cnccn12	-7	0	1	·	·	-11
CC(=O)c1cccc(Nc2cc(C)nc3ccccc23)c1	2	2	3	2	3%	-15
CCOC(=O)c1c(C)[nH]c(C)c1S(=O)(=O)NCC(=O)Nc1cccc(SC)c1	-8	5	-3	·	·	-10
